# Results taken from PubChem BioAssay (NCATS).
# Records with an inconclusive call do not appear. Entries that show only a call come without a potency. Activity calls are given as the source filed them. Calls come from the whole dose curve; as a rule, active = well fitted inhibition curve with a large enough effect; inconclusive = small, poorly fitted or top-dose-only effect; inactive = flat fitted curve, though single readings scatter.
# Assay: P-glycoprotein substrates identified in KB-8-5-11 adenocarcinoma cell line, qHTS therapeutic library screen (AID 1346987); note: nearly all actives have a fitted effect of over 65% in size
# Conditions: KB-8-5-11 (P-gp overexpressing) viability, CellTiter-Glo, 72 h; series mostly up to 44.5 µM
# Outline: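 KB-8-5-11, a colchicine-selected P-gp-overexpressing KB-3-1 subline, was grown without colchicine for the assay. Cells were seeded at 500 cells/well, dosed in concentration-response and incubated 72 h at 37 degree C, 5% CO2. Viability was read by CellTiter-Glo luminescence.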
# Potency is the fitted concentration of half-maximal effect.
SMILES,Potency,"activity change, negative = cytotoxicity"
COc1ccc2nc(S(=O)(=O)Cc3ncc(C)c(OC)c3C)[nH]c2c1,inactive,
Cc1cn(C2C=CC(CO)O2)c(=O)[nH]c1=O (stereo not drawn),inactive,
Cc1cccc(Oc2cnc(=O)[nH]c2)c1,inactive,
O=C(O)CCCCCC[C@H]1C(=O)NC(=O)N1CC[C@@H](O)C1CCCCC1,inactive,
COc1cc(C(=O)NC2CCN(C)CC2)ccc1Nc1ncc2c(n1)N(C1CCCC1)CC(F)(F)C(=O)N2C,1.16 µM (active),
CC1=CC(=O)C2(OC3OC(C)C(O)C(OC(=O)/C=C/c4ccccc4)C3O)C=COC(OC3OC(CO)C(O)C(O)C3O)C12 (stereo not drawn),inactive,
O=C1CCC(=O)N(O)CCCCCNC(=O)CCC(=O)N(O)CCOCCNC(=O)CCC(=O)N(O)CCCCCN1,inactive,
CC(=O)O[C@H]1C[C@@](O)(C(C)C)C2[C@@H](OC(=O)c3ccc(O)cc3)C[C@@]3(C)O[C@H]3C[C@]21C (stereo partly drawn),inactive,
CC(c1ncncc1F)C(O)(Cn1cncn1)c1ccc(F)cc1F (stereo not drawn),inactive,
COc1cc(OC)c(/C=C/S(=O)(=O)Cc2ccc(OC)c(NCC(=O)O)c2)c(OC)c1,0.461 µM (active),
CC(C)Oc1ccc(C(=O)NC(CNC(=O)CN(C)C)Cc2ccc(-c3cn4cccc(C(C)O)c4n3)cc2)cc1Cl (stereo not drawn),6.51 µM (active),
O=C(O)c1ccc(CN2CCC(CN[C@@H]3C[C@H]3c3ccccc3)CC2)cc1,inactive,
CC1(C)CC[C@]2(C(=O)O[C@@H]3O[C@H](CO)[C@@H](O)[C@H](O)[C@H]3O)CC[C@]3(C)C(=CCC4[C@@]5(C)C[C@@H](O)[C@H](O)[C@](C)(C(=O)O)C5CC[C@]43C)C2C1O (stereo partly drawn),inactive,
COc1cc(Nc2nc3c(s2)CCCC3c2ccc(F)cc2)ccc1-n1cnc(C)c1 (stereo not drawn),20.6 µM (active),
CC(=O)OC1C(c2ccccc2)CCC(c2ccccc2)C1OC(C)=O (stereo not drawn),inactive,
O=C(OC[C@H]1O[C@H](O[C@]2(CO)O[C@H](CO)[C@@H](O)[C@@H]2O)[C@H](O)[C@@H](O)[C@@H]1O)c1ccccc1,inactive,
CC1(C)CCCC2(C)C(CO)C(CO)=CCC12 (stereo not drawn),inactive,
CC(C)CCC[C@@H](C)[C@H]1CC[C@H]2[C@@H]3CC(=O)[C@H]4C[C@@H](O)CC[C@]4(C)[C@H]3CC[C@]12C,inactive,
CC(C)S(=O)(=O)NC[C@H](C)c1ccc(NC(=O)c2cc(F)cc(F)c2)cc1,inactive,

SMILES,Potency,"activity change, negative = cytotoxicity"
CN[C@H](C(=O)N[C@H](C(=O)N(C)[C@H](/C=C(\C)C(=O)O)C(C)C)C(C)(C)C)C(C)(C)c1ccccc1,0.0184 µM (active),
C=CC(C)(C)c1[nH]c2cc3c(cc2c1CC1NC(=O)C2CCCN2C1=O)C=CC(C)(C)O3 (stereo not drawn),inactive,
CCOc1cc2ncc(C#N)c(Nc3ccc(F)c(Cl)c3)c2cc1NC(=O)/C=C/CN(C)C,3.26 µM (active),
C=CC(C)(O)CC/C=C(\C)C(=O)OC1C(O)C(CO)OC(OC(=O)C23CCC(C)(C)CC2C2=CCC4C5(C)CCC(OC6OC(COC7OCC(OC(C)=O)C(O)C7OC7OC(COC(C)=O)C(O)C(O)C7O)C(O)C(O)C6O)C(C)(C)C5CCC4(C)C2(C)C(O)C3O)C1OC1OCC(OC2OCC(O)C(OC3OCC(O)C(O)C3O)C2O)C(O)C1O (stereo not drawn),,9.63% [at 5.11 µM] (inactive)
CC1(C)CC[C@]2(CO[C@@H]3O[C@H](CO)[C@@H](O)[C@H](O)[C@H]3O)[C@@H](O)C[C@]3(C)C(=CCC4[C@@]5(C)CC[C@H](O[C@@H]6O[C@H](CO[C@@H]7O[C@H](CO[C@@H]8OC[C@@H](O)[C@H](O)[C@H]8O)[C@@H](O)[C@H](O)[C@H]7O)[C@@H](O)[C@H](O)[C@H]6O)C(C)(C)C5CC[C@]43C)[C@@H]2C1 (stereo partly drawn),,1.76% [at 9.29 µM] (inactive)
O=C1CSc2ccccc2N1Cc1cccc(C(F)(F)F)c1,inactive,
Cc1ccc(-c2ccc3ncc4c(c3n2)n(C2CCN(C(=O)[C@H](C)O)CC2)c(=O)n4C)cn1,0.164 µM (active),
CC[C@H]1OC(=O)[C@H](C)[C@@H](O[C@H]2C[C@@](C)(OC)[C@@H](O)[C@H](C)O2)[C@H](C)[C@@H](O[C@@H]2O[C@H](C)C[C@H](N(C)C)[C@H]2O)[C@](C)(O)C[C@@H](C)C(=O)[C@H](C)[C@H]2OC(=O)O[C@@]21C,inactive,
CC(C)CCC1(O)C(=O)C(C)(C)C(O[C@@H]2O[C@H](CO)[C@@H](O)[C@H](O)[C@H]2O)C(C)(C)C1O (stereo partly drawn),inactive,
CN1CCN(C2CCC(n3cc(-c4ccc(Oc5ccccc5)cc4)c4c(N)ncnc43)CC2)CC1 (stereo not drawn),5.8 µM (active),
CC(C)O[C@@H]1O[C@H](CO)[C@@H](O)[C@H](O)[C@H]1O,inactive,
COc1cc2c(cc1OC)-c1[nH]nc(Nc3cccc(F)c3)c1C2,0.092 µM (active),
Cc1ccc(C(=O)N(CCCN)C(c2oc3cc(Cl)ccc3c(=O)c2Cc2ccccc2)C(C)C)cc1 (stereo not drawn),0.517 µM (active),
CC(C)CC1NC(=O)C2CC3(O)c4ccccc4NC3N2C1=O (stereo not drawn),inactive,
NC(=O)c1cccc2cn(-c3ccc(C4CCCNC4)cc3)nc12 (stereo not drawn),inactive,
NC1CCC(Nc2cc(-c3cccc(NCc4cccc(F)c4)n3)c(Cl)cn2)CC1 (stereo not drawn),1.16 µM (active),
CC(=O)N1CCc2ccc(O)c(OC3OC(COC4OCC(O)(CO)C4O)C(O)C(O)C3O)c2C1Cc1ccc(O)cc1 (stereo not drawn),inactive,
C=C[C@H]1CN2CC[C@H]1C[C@@H]2C(O)c1ccnc2ccc(OC)cc12 (stereo partly drawn),inactive,
O=C1C=CC(O)(/C=C/C(=O)OC[C@H]2O[C@@H](Oc3ccc(O)cc3)[C@H](O)[C@@H](O)[C@@H]2O)C=C1,inactive,
